Records with an inconclusive call do not appear. Where a call stands in place of a potency, no number is given. Activity calls are given as the source filed them. The call rests on the fitted dose curve; in most records, active means well fitted curve in the direction sought with a large enough effect; inconclusive means small, poorly fitted or top-dose-only effect, or another doubt; inactive means no such curve, though single readings can be large; an effect the other way counts as inactive or inconclusive.
Assays:
[1] = biological target: Aldehyde dehydrogenase, mitochondrial (Homo sapiens) (UniProt P05091); test: qHTS for Inhibitors of the Aldehyde Dehydrogenase Family (ALDH2) Primary screen (AID 2061308); conditions: ALDH2 enzyme inhibition qHTS, 1536-well; series mostly up to 56 µM; further: nearly all actives have a fitted effect of over 55% in size
[2] = biological target: Retinaldehyde dehydrogenase 3 (Homo sapiens) (UniProt P47895); test: qHTS for Inhibitors of the Aldehyde Dehydrogenase Family (ALDH1A3) Primary screen (AID 2061315); conditions: ALDH inhibition qHTS; series mostly up to 56 µM

SMILES | Potency [1] | Potency [2]
COc1ccc(C2Nc3ccccc3C(=O)N2Cc2ccccc2)cc1Oc1ccc(NC(C)=O)cc1 (centres undefined) | inactive | inactive
CC(=O)c1ccccc1-c1ncc(C)c(NCc2ccc(-c3cccnc3)cc2)n1 | inactive | inactive
COc1ccc(CN(Cc2ccccc2)C(=O)c2ccccc2)cc1COc1ccc(NC(C)=O)cc1 | inactive | inactive
Cc1cn2c(n1)Cc1ccc(Cl)cc1C(c1ccc(N)cc1)=N2 | inactive | inactive
C=C(NC(=O)C(=C)NC(=O)c1csc(C2=NC3c4csc(n4)C4NC(=O)c5csc(n5)C(C(C)(O)C(C)O)NC(=O)C5CSC(=N5)/C(=C/C)NC(=O)C(C(C)O)NC(=O)c5csc(n5)C3(CC2)NC(=O)C(C)NC(=O)C(=C)NC(=O)C(C)NC(=O)C(C(C)CC)NC2C=Cc3c(C(C)O)cc(nc3C2O)C(=O)OC4C)n1)C(N)=O (centres undefined) | inactive | inactive
CC(=O)c1ccc(C(=O)Nc2nnc(-c3ccco3)o2)cc1 | inactive | inactive
CCN(CC)CCCCn1c(-c2ccccc2)nc2c(Nc3ccccc3)nc(C)nc21 | inactive | inactive
COC(=O)c1ccc(NC(=O)c2cc(-c3ccc(C)c(C)c3)nc3ccccc23)cc1 | inactive | inactive
O=C(O)c1ccc2c(c1)C(=O)N([C@H](Cc1ccc(C(F)(F)F)cc1)C(=O)O)C2=O | inactive | inactive
CC(=O)Nc1sc2c(c1-c1nc3ccccc3s1)CCCN(C(C)C)C2 | inactive | inactive
C=CCNc1oc(-c2cccc(Cl)c2)nc1C#N | inactive | inactive
O=C(OCC#CCSc1nnc(-c2cccc3ccccc23)o1)c1cc(F)c(F)c(F)c1 | inactive | inactive
